{"source": "PubChem BioAssay AID1508600", "about": "(Functional Genomics Laboratory (NCATS/FGL), 2020)", "note": "In all, about 53,000 sequences went through this assay and about 3,700 (7%) were called active. The full list was thinned out, with actives kept by preference. A number with no mark means an inactive call.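 Rule for the calls: active = gene knockdowns whose robust z-score for IL-1 alpha signal is at least 2 or at most -2, so actives lie on both sides; inactive = the rest.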"}
{"test": "Components of the Cytosolic LPS Sensing Pathway: Gene Identification via Genome-wide siRNA Screen;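 note: robust z of the log signal after scaling to non-targeting control siRNA wells of the plate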", "details": "RAW264.7 macrophages, IL-1a HTRF, actives lie on both sides, screened at 100 nM (by protocol), cells primed 5 h with Pam3CSK4 first", "method_in_brief": "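Supernatant IL-1a by HTRF from RAW264.7 cells primed with Pam3CSK4 (5 hours) and transfected with LipidA (24 hour) after 48h siRNA knockdown at 100 nM; cell viability checked with CellTiter-Glo.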"}
{"sequence": "GCAAAACAUUUCCUGUCUGTT against Zfp316", "z-score": -0.555}
{"sequence": "GGUACGUGAGAGAAUUCUGTT against Trem2", "z-score": "3.14 (active)"}
{"sequence": "CUUUUGUAAAGCCUUCCACTT against Zfp708", "z-score": -0.259}
{"sequence": "CCAGUCCUUGAAAAGAGCUTT against Olfr128", "z-score": "-2.35 (active)"}
{"sequence": "CGAGAAGUGCUGACUCAAUTT against Map2k3os", "z-score": 0.563}
{"sequence": "GGAGGAGAGGUACAAGAUGTT against Pcyt2", "z-score": -0.804}
{"sequence": "GGGAAAGACUCAAGGUCCUTT against Olfr586", "z-score": 0.774}
{"sequence": "CGCAUACUGUGGAAUAGUUTT against Spag4", "z-score": -1.26}
{"sequence": "GGUAGGAGGUAUUUCCCACTT against Shisa5", "z-score": 0.197}
{"sequence": "GCAGCUCCCAAUCUCACUUTT against Ankrd34a", "z-score": 0.171}
{"sequence": "CGGGAAUCCUAUCUAUCAATT against Smox", "z-score": 0.762}
{"sequence": "GGUCUACGCUAUCCUAGUUTT against Grin1", "z-score": "-2.23 (active)"}
{"sequence": "CGAACUUCCAAAAAGUUCATT against A430005L14Rik", "z-score": -0.498}
{"sequence": "GGUUUGGUUGAAAUUGAACTT against Smc5", "z-score": -1.16}
{"sequence": "GGAGGACAACAAGUACUGCTT against Smap1", "z-score": -1.08}
{"sequence": "GGUGCUGCUAGUGAACAAGTT against E2f4", "z-score": "5.64 (active)"}
{"sequence": "GGUUCUUCAGGCCACUGAUTT against Dnaaf2", "z-score": 0.982}
{"sequence": "GGUAUCAAGGCUCUGGUGUTT against Ifnlr1", "z-score": -0.602}
{"sequence": "GCUUUGGUUGCUAACCCAATT against Slc45a2", "z-score": 0.407}
{"sequence": "GGAUGUCUAUUUUUGGUCATT against Esd", "z-score": -0.819}
{"sequence": "GGAUUUGAGUGGUAAUGAATT against Tm2d1", "z-score": "-2.2 (active)"}
{"sequence": "CUUUGUCAGCCAUGUAUCCTT against Tas2r104", "z-score": 0.468}
{"sequence": "GAUCAAAGCGGCGUACUACTT against Dnajc30", "z-score": 0.738}
{"sequence": "GGCAGACAACUUCUACCAATT against Crim1", "z-score": "2.52 (active)"}
{"sequence": "CGAUACUGUGCAAAGAAUCTT against Nepro", "z-score": 0.231}
{"sequence": "CGAUUACUGAACACUAUAUTT against Metap1", "z-score": 1.94}
{"sequence": "GGCAUUUGUAAUUCCAGUUTT against Spata33", "z-score": 0.456}
{"sequence": "GGCUGGUGAAAGUCAAGGUTT against Arid4a", "z-score": 0.503}
{"sequence": "ACAAAGAAGCGAUUUCUAUTT against Wtip", "z-score": 1.32}
{"sequence": "GGUGACCUUACCUAAUGUATT against Mettl18", "z-score": 0.578}
{"sequence": "CCGUUUACGGCCACUAACUTT against Phkg2", "z-score": "3.68 (active)"}
{"sequence": "GGGCGUGAUUUAUUUCUACTT against Mfsd6l", "z-score": 1.45}
{"sequence": "GGAGACAGCAUUCAUUUAUTT against Wnt16", "z-score": 0.94}
{"sequence": "GGCAGGCAAUUCAAACAAUTT against Orm1", "z-score": -1.24}
{"sequence": "CCCUGGUUGUUUGUAGAGUTT against Armt1", "z-score": "2.38 (active)"}
{"sequence": "GCUAUGAAGAAAAAUCGGATT against Mettl21e", "z-score": 0.362}
{"sequence": "GCAUAAGGACCCUUUGUCATT against Rasl10b", "z-score": -1.27}
{"sequence": "GGUGCAUGAAGAGUUAAAATT against Jade1", "z-score": 1.5}
{"sequence": "CCGGAGUCAGUAUCCAGAATT against Ndufaf4", "z-score": -0.282}
{"sequence": "GCUUCAGCUCUGAUUAACGTT against Alox8", "z-score": -0.233}
{"sequence": "GGAAGAAGAAAGAUUCAAATT against Bcan", "z-score": -0.862}
{"sequence": "GGUAGAGGAUGCGAUGCUGTT against Msi2", "z-score": "4.61 (active)"}
{"sequence": "GCAUGAUGGUGCGCUUAAGTT against Ngdn", "z-score": -0.187}
{"sequence": "CCAUCGUCCAAAGUACAUGTT against Rbp4", "z-score": -1.39}
{"sequence": "GGCCUUUUCCAUAAACUUUTT against Ddx60", "z-score": 0.873}
{"sequence": "GGCCUCAACUAAGAACCCUTT against Pcdh1", "z-score": -0.298}
{"sequence": "GUUACACAGGAGUGUGUAATT against Rnase2a", "z-score": 0.573}
{"sequence": "GGCUGCCAAGAAAAUCUAUTT against Rab14", "z-score": 0.363}
{"sequence": "GCUGUUUCAAAAGUCAUAUTT against Col11a1", "z-score": 1.96}
{"sequence": "GCCAUCCUUGUGCUAAGAGTT against Ifna4", "z-score": -0.604}
{"sequence": "GGCCACCGUUCAAAAAAUUTT against Dctn5", "z-score": -0.226}
{"sequence": "GGCACGAUGGUUCAUCCUUTT against Plek2", "z-score": "-2.01 (active)"}
{"sequence": "GCUGUUGUUUGCUAGCAAATT against Lipa", "z-score": 0.973}
{"sequence": "GGAAAUCUGUUCUUGAAGGTT against Pcdhb4", "z-score": -0.0811}
{"sequence": "GCUCGAUAUAAUUUCACACTT against Neto1", "z-score": -0.75}
{"sequence": "GUUUAUGGCCUCCUGUUGCTT against Gpbar1", "z-score": -0.773}
{"sequence": "CCGACGAUUCCUGAAGCUATT against Tada3", "z-score": -0.275}
{"sequence": "CCUGUCAUCACACUCGAGGTT against Coro6", "z-score": -0.00248}
{"sequence": "GCAUACAAGACCGUGAUCATT against Psmc4", "z-score": "-2.03 (active)"}
{"sequence": "ACCCUUUUGUUUACACUCUTT against Olfr763", "z-score": -0.76}
{"sequence": "GGAAACACAAGUUCUAGGUTT against Gpx3", "z-score": 0.735}
{"sequence": "GCUCAACAGCAGUGACGAUTT against Nras", "z-score": -0.701}
{"sequence": "GGACGAUUGCCAUAUGAACTT against Ice2", "z-score": -0.99}
{"sequence": "GGUCUCACAGCAGUACUCATT against Clk4", "z-score": -1.46}
{"sequence": "GGUUAUGAGGCUUAAUAAATT against Atxn7l1", "z-score": 0.965}
{"sequence": "GCUGAAUACCCUUUUAGUUTT against Atp2c1", "z-score": 0.317}
{"sequence": "GCGUGAGAUACCAUAUUAUTT against Bank1", "z-score": -1.47}
{"sequence": "GGAGCUAAACCAAUGGCAATT against Txndc15", "z-score": 0.479}
{"sequence": "CCGAGUAAUUGGAAGUGGUTT against Ldha", "z-score": "2.08 (active)"}
